A3G deaminase: blocks human APOBEC3G single-stranded DNA deamination. Q9HC16. recombinant A3G, ssDNA deamination FAM/TAMRA fluorescence. inhibition, % at 20 µM. 330,000 compounds, 0.28% hits. AID 493012;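 active means inhibition of at least 40% at 20 µM, with no more than 30% in the related APOBEC3A deaminase screen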;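 further: plate controls were DMSO wells with A3G for no effect and wells lacking A3G enzyme for full effect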
Target sequence (Q9HC16 whole entry, looked up): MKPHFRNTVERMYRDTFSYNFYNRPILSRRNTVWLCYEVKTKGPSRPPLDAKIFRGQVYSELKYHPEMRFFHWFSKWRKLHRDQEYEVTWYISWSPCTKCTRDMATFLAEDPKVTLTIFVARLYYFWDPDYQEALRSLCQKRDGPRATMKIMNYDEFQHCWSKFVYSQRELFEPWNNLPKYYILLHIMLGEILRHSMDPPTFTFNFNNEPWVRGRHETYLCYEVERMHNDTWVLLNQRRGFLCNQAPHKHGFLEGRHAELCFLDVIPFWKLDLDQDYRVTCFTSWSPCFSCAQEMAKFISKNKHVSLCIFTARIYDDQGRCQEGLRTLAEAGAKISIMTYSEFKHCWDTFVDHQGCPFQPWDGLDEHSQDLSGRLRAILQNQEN
NALP1 yeast inh: inhibitors of NALP1 inflammasome in yeast. AID 2071. inhibition, % at 10 µM. S. cerevisiae NALP1/ASC/caspase-1 growth, X-gal OD620, 72 h. 280,000 compounds, 0.61% hits; in the data active means inhibition mostly above about 24%, no sharp cut-off; inactive means mostly below about 32%
A3A deaminase: blocks human APOBEC3A ssDNA deamination | inhibition, % at 20 µM | AID 493011 | 330,000 compounds, 0.41% hits | recombinant A3A, FAM/TAMRA ssDNA deamination fluorescence | P31941;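 active means at least 40% inhibition at 20 µM here, with at most 30% in a related deaminase screen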;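 further: plate controls were A3A with DMSO for no effect and wells lacking A3A enzyme for full effect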
Target sequence (P31941 whole entry, looked up): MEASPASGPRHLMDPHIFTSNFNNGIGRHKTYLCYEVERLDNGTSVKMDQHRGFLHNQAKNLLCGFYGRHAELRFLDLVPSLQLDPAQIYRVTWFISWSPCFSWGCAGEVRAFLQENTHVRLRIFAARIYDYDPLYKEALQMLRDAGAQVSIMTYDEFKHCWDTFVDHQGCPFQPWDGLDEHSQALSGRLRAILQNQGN
CTSL1 counter: blocks F. hepatica cathepsin L1 in PFM18AAP counter-screen. recombinant F. hepatica cathepsin L1, Z-Leu-Arg-MCA fluorescence. inhibition, % at 5.96 µM. 300,000 compounds, 0.49% hits;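 active means inhibition above the mean of all tested compounds plus 3 SD, set per screening campaign, cut at about 17% in these data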;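 further: 0% = plate median of test compound wells and 100% = 1 µM Z-Phe-Ala-diazomethylketone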
HGIII-sPLA2 inh: Inhibits HGIII-sPLA2 liposome hydrolysis, primary screen | inhibition, % at 12.2 µM | 370,000 compounds, 0.56% hits | QFRET BODIPY PC-A2 liposome hydrolysis, fluorescence | Q9NZ20;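 active means inhibition above mean plus 3 SD of compounds lying within the high and low control bounds, cut at about 19% in these data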;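 further: 0% = median of test compound wells and 100% = no enzyme DMSO wells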
An asterisk follows results filed as active; / = not tested or not shown. Hits are enriched below; roughly 2% of the tested compounds scored in any of these assays.

SMILES | A3G deaminase | NALP1 yeast inh | A3A deaminase | CTSL1 counter | HGIII-sPLA2 inh
CCC(=O)N1CCc2cc(Br)c(S(=O)(=O)N3CCC(C(=O)NC(C)(C)C)CC3)cc21 | / | / | / | / | 3
CCOc1ccc(N/C(N)=N/c2nc(CSc3nnc(C)s3)cc(=O)[nH]2)cc1 | 2 | 39* | 3 | 4 | 5
CC(=O)Nc1ccc(NS(=O)(=O)c2cccc3nonc23)cc1 | 18 | 10 | 3 | 17* | 5
CCOC(=O)c1cc2c(s1)-c1c(C)cccc1OC2 | -2 | 25 | 1 | 18* | 1
CCCCCCN1C=C/C(=C\C=C(C#N)C#N)c2ccccc21 | 5 | 4 | 8 | 6 | 2
Cc1c(NC(=O)C(C)OC(=O)c2ccc([N+](=O)[O-])s2)c(=O)n(-c2ccccc2)n1C (stereo not given) | -18 | 0 | -5 | 28* | 1
CCOC(=O)C1=C(C)Nc2nnnn2C1c1cccc(OC)c1OC (stereo not given) | 2 | / | 1 | 0 | -1
O=C(Nc1ccccc1N1CCN(c2ccc(F)cc2)CC1)c1ccccc1 | -3 | 1 | 0 | -1 | 5
CCC(C)(C)c1ccc(OCCCC[n+]2cccc(C)c2)c(C(C)(C)CC)c1 | / | 33* | / | / | -2
COc1ccccc1C(=O)N1CCCC(c2nc(-c3cccs3)no2)C1 (stereo not given) | / | / | / | / | 7
Cn1c(CS/C(N)=N/N=C/c2ccccc2)c(Br)c(=O)n1-c1ccccc1 | -1 | 20 | 0 | 37* | -2
CCN1CCN(c2nc3ccccc3nc2C(C#N)S(=O)(=O)c2ccc(C)cc2)CC1 (stereo not given) | -10 | 10 | -1 | -1 | -23
CCOc1ccc(-n2c(C)nc3cc(C(=O)NCCCN4CCOCC4)ccc32)cc1 | 3 | 26* | -5 | -6 | -3
CCN(C(=O)COC(=O)CCCc1nc2ccccc2s1)c1c(N)n(Cc2ccccc2)c(=O)[nH]c1=O | / | / | / | / | -10
C=CCNC(=S)N(C)[C@H]1C[C@H]2c3[nH]c4c(-c5ccccc5)cccc4c3CCN2C(=O)[C@H]1[C@H](C)O | / | / | / | / | 6
O=C(c1c(O)c2ccccc2oc1=O)C1CCCCC1 | -5 | 3 | 3 | -1 | 4
CC(NC(=O)Cn1nc(C(F)(F)F)c2c1CCC2)c1ccccc1 (stereo not given) | 0 | 11 | -1 | 17* | 5
O=C(Cc1cccs1)NC1CCCCN(Cc2cccc(Cl)c2)C1=O (stereo not given) | / | / | / | / | -1
COc1ccc(C(=O)N/C(=C\c2ccc(Cl)cc2)C(=O)NCC2CCCO2)cc1 (stereo not given) | 11 | -5 | 1 | 17* | -1
Cc1cc(C)n(-c2ccc(C(=O)NCc3ccc(F)cc3)cc2)n1 | 0 | 29* | 2 | -4 | 0
O=S1(=O)c2ccc(N3CCC[C@H]3CO)cc2O[C@H]2CCN1C2 | / | / | / | / | -3
Nc1nc2c(s1)CCc1c-2cnn1-c1ccccc1 | 54* | -1 | -3 | 5 | /
O=C(c1ccc(Cl)c(Cl)c1)N1CCN(c2ccnc3cc(Cl)ccc23)CC1 | / | / | / | / | -18
O=c1cc(N2CCN(c3ccnc4cc(Cl)ccc34)CC2)[nH]c(=O)n1C1CCCCC1 | / | / | / | / | -4
NC(=S)N/N=C/c1c[nH]c2ccc(OCc3ccccc3)cc12 | -2 | -11 | -1 | 55* | /
SMILES | A3G deaminase | NALP1 yeast inh | A3A deaminase | CTSL1 counter | HGIII-sPLA2 inh
CCNCCC(CCC(C)C)c1ccc2c(c1)OCO2 (stereo not given) | -1 | / | 2 | -2 | -4
COC(=O)c1ccc(Cn2ccc3ccc(-c4ccc5ccn(C(=O)c6cccc(OC)c6)c5c4)cc32)cc1 | / | / | / | / | 2
COc1ccc(Cl)cc1NC(=S)NNC(=O)CC(C)C | -2 | -36 | 0 | 27* | 7
Cc1ccc(C(=O)NC(=S)NNC(=O)c2ccccc2[N+](=O)[O-])cc1 | 18 | 14 | -6 | 0 | 0
N#Cc1ccc(OCC(=O)NCCc2ccccn2)cc1 | 0 | 36* | 0 | 5 | 6
COc1ccc(NC(=O)c2cccnc2NCCc2ccccc2)cc1 | 4 | 16 | 3 | 44* | -14
COc1ccc(-n2c(C)c([N+](=O)[O-])c3ccc(O)c(CN(C)C)c32)cc1 | -2 | 24* | -7 | -1 | -24
O=C(Nc1ccc(NC(=O)c2ccccc2Cl)c(Cl)c1)c1ccccn1 | / | / | / | / | -6
CN(C)n1cnc2ccsc2c1=O | -3 | 30* | -3 | -1 | 11
Cc1ccc(NC(=O)OC2CCC23CCCCC3)cc1 (stereo not given) | / | / | / | / | 8
Cc1ccc2nc(-c3ccc(NC(=O)CSc4nnc(-c5cc(C)[nH]n5)n4N)cc3)sc2c1 | / | / | / | / | -20
N#CC1(Nc2ccccc2)C(=O)Nc2ccccc21 (stereo not given) | 0 | 4 | 1 | 3 | -3
Cc1cc(NC(=O)C23CC4CC(CC(C4)C2)C3)n[nH]1 | -6 | -15 | 1 | 20* | 3
COc1ccc(/C=N/NC(=O)c2ccc(COCC(F)(F)C(F)F)cc2)cc1 | -3 | 25 | -6 | 1 | 5
Cn1c(=O)n(C)c2cc(NC(=O)CCl)ccc21 | -4 | 0 | -1 | 24* | 0
COc1ccc(C2CC(c3ccccc3)=NN2C(=O)COC(=O)CNC(=O)c2ccccc2)cc1 (stereo not given) | -7 | 4 | -2 | 31* | -1
Cc1ccc(CNC(=O)CSc2nc(C)cc(C)c2C#N)cc1 | -5 | -9 | 0 | 17* | 5
C[C@@H]1[C@@H](c2ccccc2)c2cc3ccccc3nc2-c2nc3ccccc3cc2[C@@H]1C(=O)N1CCCC1 | / | / | / | / | 0
NC(=S)N/N=C\c1ccccc1OCc1ccccc1 | -7 | 22 | -2 | 12 | 12
COc1ccc(S[C@]2(C(=O)N3CCOCC3)CC(=O)N(C(=O)c3ccccc3)[C@@H]2c2ccc(OC)cc2)cc1 | / | / | / | / | -7
C=C(C)Cc1c(C)nc(-c2ccccc2)[nH]c1=O | -2 | 11 | 0 | 26* | 7
Cn1c(SCC(=O)CC(=O)Nc2ccccc2)nnc1-c1ccc(O)cc1 | -2 | -11 | -2 | 27* | -6
COCCNC(=O)C(=O)Nc1cc2c3c(c1)C(C)C(=O)N3CCC2 (stereo not given) | -2 | 15 | -4 | 18* | 6
CCCCNC(=S)N(CCN(CC)CC)Cc1cc2cc3c(cc2[nH]c1=O)OCCO3 | 8 | -13 | -1 | 18* | 12
CC(=O)Nc1ccc(NC(=O)CC2SC(=O)N(CC(=O)c3ccccc3)C2=O)cc1 (stereo not given) | -7 | 16 | 2 | 96* | -13
COc1cc(-c2nnc(SCc3cc(=O)oc4cc(O)c(O)cc34)o2)cc(OC)c1OC | 47 | 45* | 55 | 2 | -30
Cc1nc2ccccc2c(=O)n1/N=C/c1cn[nH]c1-c1ccccc1 | 2 | 41* | 6 | 1 | 1
CSCCCNC(=O)c1oc(=O)c2ccccc2c1-c1ccc(C)cc1 | / | / | / | / | 0
CC(Oc1ccccc1)C(=O)OCC(=O)N1CC(=O)Nc2ccccc21 (stereo not given) | -9 | 24* | -5 | -3 | -6

Assay outcomes as filed in PubChem BioAssay.
